RAD54 branch = inhibitors of human RAD54 branch migration. inhibition, % at 10.4 µM. RAD54 Holliday junction branch migration, FAM/BHQ fluorescence. Q92698. actives 0.14% (n = 360,000);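 active = mean normalized replicate activity at least 40 and at least half of replicates scoring 40 or more; inconclusive = only one of the two criteria met; inactive = mean below 40 and under half of replicates reaching 40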;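 also: 0% = median of neutral control wells and 100% = median of positive control wells; inhibitors cause a drop in the FAM fluorescence signal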
Target sequence (Q92698 whole entry, looked up): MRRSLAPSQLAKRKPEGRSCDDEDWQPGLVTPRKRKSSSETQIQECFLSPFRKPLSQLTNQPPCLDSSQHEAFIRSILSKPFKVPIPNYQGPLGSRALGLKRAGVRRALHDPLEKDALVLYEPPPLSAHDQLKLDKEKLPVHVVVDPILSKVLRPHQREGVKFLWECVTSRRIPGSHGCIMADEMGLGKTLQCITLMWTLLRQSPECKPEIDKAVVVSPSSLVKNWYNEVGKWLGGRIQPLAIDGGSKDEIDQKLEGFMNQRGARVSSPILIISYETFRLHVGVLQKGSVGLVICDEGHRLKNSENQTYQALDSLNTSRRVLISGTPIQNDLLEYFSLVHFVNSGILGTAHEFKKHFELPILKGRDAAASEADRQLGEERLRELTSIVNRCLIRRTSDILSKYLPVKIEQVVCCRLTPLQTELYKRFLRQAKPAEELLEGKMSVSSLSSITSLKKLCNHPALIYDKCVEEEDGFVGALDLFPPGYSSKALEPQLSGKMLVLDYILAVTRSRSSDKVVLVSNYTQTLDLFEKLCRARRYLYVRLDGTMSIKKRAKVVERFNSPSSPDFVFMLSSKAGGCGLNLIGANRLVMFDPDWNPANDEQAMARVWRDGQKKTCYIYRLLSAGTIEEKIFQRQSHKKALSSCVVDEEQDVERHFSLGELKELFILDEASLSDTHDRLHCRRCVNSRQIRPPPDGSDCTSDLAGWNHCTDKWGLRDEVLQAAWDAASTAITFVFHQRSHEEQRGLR
DNA FID counter = counter-screen for HCV NS3 helicase inhibitors: DNA intercalator displacement | DNA fluorescent intercalator displacement, fluorescence | inhibition, % at 7.9 µM | actives 0.17% (n = 290,000) | AID 1845; in the data active = inhibition above about 37%;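 also: 0% = vehicle and 100% = reference compound; higher means more ethidium bromide displaced from hairpin DNA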
miR122 inh = blocks miR-122 activity in Huh7 sensor cells | Huh7 miR-122 Renilla luciferase sensor, 48 h; neutral wells = 0, positive control = 100 | actives 0.3% (n = 340,000) | activation (reporter increase), % at 12.5 µM;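 active = mean replicate activation score at least 90 and every replicate individually at or above 90; inconclusive = only one of the two criteria met; inactive = neither criterion met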;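 also: higher luciferase means less miR-122 activity so hits act as miR-122 inhibitors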
RAD52 inh = inhibitors of human RAD52 DNA annealing; P43351; recombinant RAD52 DNA annealing, FRET fluorescence; inhibition, % at 18.7 µM; actives 0.46% (n = 360,000); AID 651710;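 active = every replicate showing at least 50% inhibition; inconclusive = mean inhibition at least 50% but not in every replicate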
N-glyco inh = N-linked glycosylation inhibition; actives 0.23% (n = 360,000); reporter increase, % at 12.5 µM; AID 588692; D54 ERlucT glycosylation luciferase reporter, 24 h; percent of 100 nM tunicamycin response;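 active = mean luciferase reporter signal, scaled so untreated is 0 and the glycosylation-blocking control 100, at or above a set limit in every replicate; inconclusive = mean reaches the limit but not every replicate does; inactive = mean below the limit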;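 also: luciferase carries N-glycosylation sites so blocking glycosylation raises the light; 0% = median of neutral control wells and 100% = median of 100 nM tunicamycin wells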
CendR NRP1 mod = alters CendR peptide binding to human NRP-1; O14786; FAM-RPARPAR peptide binding to NRP-1, fluorescence polarization; inhibition, % at 25 µM; actives 0.85% (n = 360,000);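 active = inhibition or corrected inhibition above about 18%, plus a signal ratio from 0.5 to 1.5, limit read from the data, passing the limit was not always enough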
DNA binder FP = binds DNA, flagging false RAD52 inhibitor hits. shares compounds with RAD52 inh. Salmon sperm DNA/acridine orange FP displacement, DNA binding. AC50, µM. actives 8% (n = 1,000);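 active = fitted half-maximal concentration for signal loss at or below twice the highest dose tested, in every separate run, actives reach about 64 µM in these data; inconclusive = runs disagree, or flat partial signal loss, or poor fit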
* hit, by the source's call; i = inactive; ? = inconclusive; . = no result shown; [ ] = another dose, or the depositor's remark. The list is not random: actives were taken first. Their share in the collection is about 1.5%.

SMILES	RAD54 branch	DNA FID counter	miR122 inh	RAD52 inh	N-glyco inh	CendR NRP1 mod	DNA binder FP
CCOc1ccc2c(C)nc(NC3=NC(C)(C)C=C(C)N3)nc2c1	39	0	7	91*	-1	-9	i
Cc1ccsc1/C=c1\sc2ncnn2c1=O	.	5	1	.	-1	-9	.
COc1ccc2c(c1)CC1c3c(cc4c(c3-2)OCO4)CC[N+]1(C)[O-] (configuration not stated)	61*	.	-1	82*	15	-6	?
CCc1cccc2c(C(=O)CN3C(=O)NC4(CCCCCC4)C3=O)c[nH]c12	-2	.	42	-23	8	-7	.
CCCNC(=O)N(C)C[C@H]1Oc2ncc(C#CC3(O)CCCC3)cc2C(=O)N([C@@H](C)CO)C[C@@H]1C	0	.	-14[16.7 µM]	-1	.	.	.
CC[n+]1ccc(/C=C/c2ccc(N(C)C)cc2)c2ccccc21	.	57*	.	60*	?	-12	13µM*
CO[C@H]1CN(C)C(=O)c2cc(NC(=O)NC(C)C)ccc2OC[C@@H](C)N(Cc2cncnc2)C[C@H]1C	9	.	7[16.7 µM]	.	.	.	.
C[C@H]1CN([C@@H](C)CO)C(=O)c2cccc(NC(=O)NC3CCCCC3)c2O[C@@H]1CN(C)CC1CCCCC1	2	.	38[16.7 µM]	-9	.	.	.
COc1cccc2sc(N(CCCN(C)C)C(=O)c3sc4ccccc4c3Cl)nc12	33	2	7	58*	-2	9	i
Cc1cc(C)c2nc(N(CCCN(C)C)C(=O)c3ccc4c(c3)CCCC4)sc2c1	.	.	.	58*	.	.	i
CCN1CCN(Cc2ccc(NC(=O)c3ccc(C)c(NC(=O)c4csc(-c5ccncc5)n4)c3)cc2C(F)(F)F)CC1	13	.	-13	75*	-9	0	i
CCS(=O)(=O)N1[C@@H](CO)[C@H](c2ccccc2)C12CN(C(=O)C1CCCC1)C2	.	.	.	0	.	.	.
CCN(CC)c1ccc(/C=C2/C(=O)ON=C2C)cc1	.	-6	.	-84	6	-156	.
CO[C@H]1CN(C)C(=O)c2ccc(NC(=O)C3CCC3)cc2OC[C@H](C)N(C)C[C@@H]1C	.	.	.	-1	.	.	.
C[C@H]1CN([C@@H](C)CO)C(=O)c2cc(C#CC3CC3)cnc2O[C@H]1CN(C)C(=O)c1ccc(F)cc1	3	.	-2[16.7 µM]	-4	.	.	.
CCC(=O)N1CC2(C1)[C@H](c1ccccc1)[C@H](CO)N2C(=O)c1ccccc1	.	.	.	7	.	.	.
CN1CCN(CCCNC(=O)C2CCN(c3nnc(-n4cccc4)s3)CC2)CC1	3	21	-2	.	-1	3	.
C=CC(=C)CC(NC)c1ccccc1 (configuration not stated)	-16	1	1	59*	2	-1	i
CCN1CCN(C(=O)C2CCN(c3nnc(-n4c(C)ccc4C)s3)CC2)CC1	3	-7	-3	58*	5	9	i
Nc1ccc2nc(CCCO)[nH]c2c1	36	8	-5	93*	4	-4	i
CC[C@H](C)Cc1cn([C@@H](CCCN=C(N)N)C(=O)NCCCCCCCCCCC(=O)N2CCNCC2)nn1	12	.	.	52*	0	-4	i
C=CCNc1nc(NCc2cccc(OC)c2)c2sc(-c3ccccc3)cc2n1	-3	.	-3	83*	-11	-7	i
COc1ccccc1-c1ccc([C@H]2[C@@H](CO)N(C(C)=O)[C@H]2CN(C)C(C)=O)cc1	.	.	.	-7	.	.	.
CN(C)CCCN(C(=O)c1ccc(Br)s1)c1nc2cc3c(cc2s1)OCCO3	26	.	4	68*	4	-34	i
CCN(CC)CCNC(=O)c1ccc(NC(=O)c2cccc(S(=O)(=O)N3CCc4ccccc43)c2)cc1	.	.	.	50*	-5	-10	i
SMILES	RAD54 branch	DNA FID counter	miR122 inh	RAD52 inh	N-glyco inh	CendR NRP1 mod	DNA binder FP
C[C@H](CO)N1C[C@H](C)[C@@H](CN(C)C(=O)Nc2ccc(C(F)(F)F)cc2)Oc2ccc(N(C)C)cc2CC1=O	0	.	6[16.7 µM]	0	.	.	.
OC(c1ccc(Cl)c(F)c1)c1ncc(-c2ccc(Cl)cc2)[nH]1 (configuration not stated)	-11	.	4	-125	-3	-8	.
COCc1cn([C@@H]2C[C@@H]3O[C@H](CO)CC[C@@H]3O[C@@H]2CCc2ccc(-c3ccc(OC)cc3)cc2)nn1	.	.	.	6	.	.	.
Cc1ccc(S(=O)(=O)N(C)C[C@H]2OCCCC[C@H](C)Oc3ccc(NS(=O)(=O)c4ccc(Cl)cc4)cc3C(=O)N([C@H](C)CO)C[C@@H]2C)cc1	-19	.	-11[16.7 µM]	-2	.	.	.
COc1ccc2cc(CNCCOCCOCCNCc3ccc4cc(OC)ccc4c3)ccc2c1	.	.	.	64*	-15	-3	i
NCCCC[C@H]1CNC(=S)N1CC1CCCCC1	6	3	0	85*	-1	-20	i
OCCNc1c2ccccc2nc2ccccc12	.	19	.	79*	66*	-2	60µM*
C[C@H]1CN([C@@H](C)CO)C(=O)c2cc(-c3ccncc3)cnc2O[C@@H]1CN(C)C(=O)C1CCC1	.	.	-1[16.7 µM]	.	.	.	.
CN1CCN(c2cc(-c3cc(O)c4ncccc4c3)ccn2)CC1	26	.	-6	107*	-11	11	i
COc1ccc(CN(C)C[C@H]2Oc3c(NS(=O)(=O)c4cn(C)cn4)cccc3C(=O)N([C@@H](C)CO)C[C@H]2C)cc1	-10	.	-5[16.7 µM]	-3	.	.	.
O=C(C[C@H]1CC[C@H]2[C@@H](COC[C@@H](O)CN2S(=O)(=O)c2ccccc2)O1)NCc1ccc(-c2ccccc2)cc1	-5	.	7[16.7 µM]	36	.	.	.
CN(C)c1ccc(Nc2nc(N)c3ccccc3n2)cc1	22	18	.	46	-20	9	i
O=C(Nc1ccccc1F)N[C@H]1C=C[C@@H](CC(=O)N2CCCCC2)O[C@@H]1CO	0	.	.	-7	.	.	.
CCn1c(C)nc2cc(N)ccc21	.	23	-3	93*	-1	10	i
NC(COCc1ccccc1)c1csc(Nc2ccc(C(=O)c3ccccc3)cc2)n1 (configuration not stated)	4	.	-1	58*	-1	4	i
NC(N)=Nc1ccc(C=C2C=Cc3ccccc32)cc1	.	.	-5	66*	-2	0	i
COc1cc(NCCCCCCN)c2ncccc2c1OC	.	.	-4	63*	9	31*	i
O=C(C[C@@H]1C=C[C@@H](NC(=O)Nc2cc(F)ccc2F)[C@@H](CO)O1)Nc1ccccc1	-1	.	.	1	.	.	.
Cc1cc2cc(CNC(=O)c3cccc([N+](=O)[O-])c3)ccc2n1C	6	-5	-2	54*	0	12	i

Bioassay records: PubChem, several laboratories
